Test results as given in PubChem BioAssay (NCATS).
Calls of active or inactive are those of the source. The call rests on the fitted dose curve; in most records, active means well fitted curve in the direction sought with a large enough effect; inconclusive means small, poorly fitted or top-dose-only effect, or another doubt; inactive means no such curve, though single readings can be large or run the other way.

What follows are molecules tested against alpha-glucosidase (Oryza sativa, rice) (UniProt Q653V4) (assay: Counterscreen for Glucocerebrosidase Inhibitors: qHTS Assay for Rice alpha-Glucosidase at pH 5.0 (AID 997)). Conditions: rice alpha-glucosidase enzyme activity; series mostly up to 76.9 µM.
How it was run: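 Rice alpha-glucosidase (4 nM final) with 400 uM 4-methylumbelliferyl-alpha-D-glucopyranoside in citrate buffer pH 5.0, 20 min at room temperature, stopped at pH 10; fluorescence 365/440 nm, compounds 0.7 nM–77 uM, AC50 from Hill fits.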

SMILES | outcome
Cc1nc2c([nH]1)c(=O)n(C)c(=O)n2Cc1ccco1 | inactive
OCCN1CCN(CCCN2c3ccccc3C=Cc3ccccc32)CC1 | inactive
CCN1CCc2nc(N)oc2CC1 | inactive
Cc1ccc(=O)n(-c2ccccc2)c1 | inactive
O=C(O)CN(CCN(CC(=O)O)CC(=O)O)CCN(CC(=O)O)CC(=O)O | inactive
CN(C)C(=O)Oc1cccc([N+](C)(C)C)c1 | inactive
CCNC(=O)N1CCN(CCCC(c2ccc(F)cc2)c2ccc(F)cc2)CC1 | inactive
CN(C)C(=O)Oc1ccc[n+](C)c1 | inactive
O=C1NCN(c2ccccc2)C12CCN(CCCC(c1ccc(F)cc1)c1ccc(F)cc1)CC2 | inactive
Cc1scc2c1N(C(=O)CN1CCN(C)CC1)c1ccccc1NC2=O | inactive
CCCN(CCC)CCc1cccc2c1CC(=O)N2 | inactive
c1cc(CN2CCCCC2)cc(OCCCNc2nc3ccccc3s2)c1 | inactive
CCc1cccc(N(C)C(N)=Nc2cccc3ccccc23)c1 | inactive
CC(C)NNC(=O)c1ccncc1 | inactive
CN(C)CCCN1c2ccccc2Sc2ccc(C(F)(F)F)cc21 | inactive
O=C1CC2(CCCC2)CC(=O)N1CCCCN1CCN(c2ncccn2)CC1 | inactive
C[C@]12C=CC(=O)C=C1CC[C@H]1[C@@H]3C[C@@H](O)[C@](O)(C(=O)CO)[C@@]3(C)C[C@H](O)[C@@]12F | inactive

SMILES | outcome
C[C@]12CCC(=O)C=C1CC[C@@H]1[C@@H]2C(=O)C[C@@]2(C)[C@H]1CC[C@]2(O)C(=O)CO | inactive
O=C(CCCN1CCC(O)(c2cccc(C(F)(F)F)c2)CC1)c1ccc(F)cc1 | inactive
CN(C)CCOC(=O)COc1ccc(Cl)cc1 | inactive
NCCCNCCSP(=O)(O)O | inactive
CNCCCN1c2ccccc2CCc2ccccc21 | inactive
Brc1c(NC2=NCCN2)ccc2nccnc12 | inactive
CCCCNc1c(C(=O)OCC)c(C)nc2c1cnn2CC | inactive
CCO/C([O-])=N/c1c[n+](N2CCOCC2)no1 | inactive
Cc1nc2sccn2c(=O)c1CCN1CCC(=C(c2ccc(F)cc2)c2ccc(F)cc2)CC1 | inactive
CC(=O)Oc1cc(C(C)C)c(OCCN(C)C)cc1C | inactive
CN(C)CCN(Cc1cccs1)c1ccccn1 | inactive
CCN(CC)CCNC(=O)c1ccc(NC(C)=O)cc1 | inactive
C[C@]12CCC(=O)C=C1CC[C@@H]1[C@@H]2CC[C@@]2(C)[C@H]1CC[C@]2(O)C(=O)CO | inactive
CC(C)[N+](C)(CCOC(=O)C1c2ccccc2Oc2ccccc21)C(C)C | inactive
CCCC(C(=O)OCCN(CC)CC)(c1ccccc1)c1ccccc1 | inactive
CCN(CC)CCNC(=O)c1cc(S(C)(=O)=O)ccc1OC | inactive
CSc1ccc(C(=O)c2[nH]c(=O)[nH]c2C)cc1 | inactive
